Among the data in PubChem BioAssay are inhibition values, retold here.

Values without a mark were called inactive. No rule for the calls is given here.

What is called inhibition is the change of the read-out against control, counted positive when it falls.

Chain of Pantothenate synthetase (Mycobacterium tuberculosis (strain ATCC 25618 / H37Rv)) (P9WIL5 whole entry, looked up): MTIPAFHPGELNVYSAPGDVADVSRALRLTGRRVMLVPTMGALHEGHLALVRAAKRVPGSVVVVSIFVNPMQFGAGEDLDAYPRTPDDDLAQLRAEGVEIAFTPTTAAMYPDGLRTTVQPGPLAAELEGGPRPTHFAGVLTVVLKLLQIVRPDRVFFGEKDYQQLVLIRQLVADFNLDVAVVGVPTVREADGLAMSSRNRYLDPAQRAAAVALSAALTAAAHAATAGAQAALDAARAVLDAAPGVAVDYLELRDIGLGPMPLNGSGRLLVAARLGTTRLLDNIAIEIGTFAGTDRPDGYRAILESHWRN

The test has as its target Pantothenate synthetase (Mycobacterium tuberculosis (strain ATCC 25618 / H37Rv)) (UniProt P9WIL5). Nature of the test: Coupled enzyme confirmation of inhibitors against recombinant Mtb PanC (AID 375).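 Also: 0% = full reaction with vehicle and 100% = no enzyme background.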 Particulars: coupled enzyme assay; at 10 µM, active compounds read high.
For the compound `Cc1c(C(=O)Nc2cnccn2)oc2ccccc12`, the inhibition is 1%. Consider `CCCN(CCC)CCNS(=O)(=O)c1ccc2c(c1)oc(=O)n2C`, for which the inhibition was 2%. Under `Cc1csc(NC(=O)c2ccccc2C(=O)O)n1` stands 5%; under `CCN(CCCNC(=O)COc1cc(=O)n(CC)c2ccccc12)c1ccccc1`, 0%; under `COc1ccc(C(=O)NCCc2nnc(SCc3nc4ccccc4c(=O)[nH]3)n2C)cc1`, 0%.

For the compound `O=C(Nc1ccccc1)N1CCC(c2ccccc2)C1` (stereo not given), the inhibition was 6%. Under `CCCS(=O)(=O)N1CCCC(C(=O)N2CCC(Cc3ccccc3)CC2)C1` (stereo not given) stands 0%.

With `CCC(=O)N1C(=O)CCN(C(C)=O)c2ccccc21`, the inhibition is 0%.

In the case of `O=C(c1ccc(CSCc2ccccc2F)o1)N1CCN(c2ccc(N3CCOCC3)nn2)CC1`, the inhibition is 0%.

As for `CC(=O)Oc1cc(C(C)C)c(OCCN(C)C)cc1C`, the inhibition is 11%. Take `CC1CCCN(C(=O)CN2CCN(C(=O)c3ccco3)CC2)C1` (stereo not given): the inhibition was 0%. `COC(=O)c1[nH]c2ccc(C)cc2c1NC(=O)CN1CCN(C(=O)c2ccccc2)CC1`: the inhibition was 4%. Next, `O=C(CSc1nnc(Cn2cnc3ccccc32)o1)c1ccccc1`: 0%; `CCOC(=O)C1=C(C)Nc2ncnn2C1c1cc(OC)ccc1OC` (stereo not given): 0%. Under `COc1ccc(-c2nnc(SCC#N)o2)cc1` stands 0%. Next, `O=C(Nc1cccnc1)Nc1ccccn1`: 0%. On to `COc1ccccc1N1CCN(CCCNC(=O)Nc2ccccc2)CC1`, for which the inhibition was 10%. On to `Cc1cccc(CN2CCC(CNC(=O)C3CCCN(S(=O)(=O)c4cnc[nH]4)C3)CC2)c1` (stereo not given), for which the inhibition is 0%. `COc1ccc(C2CC(c3ccccc3)Nc3nc(NC(=O)c4cccs4)nn32)cc1` (stereo not given): the inhibition is 0%.

On to `CCN1C(=O)C2(C(C#N)=C(N)Oc3n[nH]c(C(C)C)c32)c2ccccc21` (stereo not given), for which the inhibition is 1%. On to `O=C(C1CCC1)N1CCc2cc(S(=O)(=O)Nc3ccc4c(c3)OCO4)ccc21`, for which the inhibition was 16%.

On to `Cn1c(C(=O)OCC(=O)NCC2CCCO2)cc2sccc21` (stereo not given), for which the inhibition is 2%. Next, `Cc1cccc2cc(CN(Cc3nnnn3Cc3ccco3)C3CCCC3)c3nnnn3c12`: 3%; `CCc1ccc(CN(C)CCc2ccccn2)cc1`: 1%. Under `COc1cc(-c2nn3c(-c4cccnc4)nnc3s2)cc(OC)c1OC` stands 6%; under `CCOCCOc1nc2c(c(=O)n(C)c(=O)n2C)n1Cc1ccc(C)cc1`, 0%.

For the compound `COc1ccc(OC)c(C2C(C#N)=C(N)Oc3cc(C)[nH]c(=O)c32)c1` (stereo not given), the inhibition was 0%. Under `CCCN1C2=C(C(=O)CCC2)C(c2ccc(O)c(Br)c2)C2=C1CCCC2=O` stands 0%; under `Cc1cc(NC(=O)C(C)(C)C)no1`, 0%; under `CCN1CCN(C(=O)C2CCN(C(=O)c3cc4sccc4n3CC)CC2)CC1`, 14%. In the case of `O=C(NCCCN1CCCC1=O)c1ccc2c(c1)NC(=O)C(N1CCOCC1)S2` (stereo not given), the inhibition was 2%. Consider `Cc1cc(C)n2nc(SCc3nc4ccccc4[nH]3)nc2n1`, for which the inhibition was 6%. Next, `COC(=O)Nc1ccc(S(=O)(=O)N(C)CC(F)(F)C(F)F)cc1`: 6%; `Cc1cc2c(c(=O)o1)C(Cc1ccccc1)C(C#N)=C(N)O2` (stereo not given): 1%. Next, `Cc1cnc(NC(=O)CSc2nc3ccccc3c(=O)[nH]2)s1`: 3%; `Cc1oc2cc(O)ccc2c(=O)c1-c1cnn(-c2ccccc2)c1`: 5%.

For the compound `COc1cccc(OC)c1C(=O)Nc1ccc(CN2CCCCC2)cc1`, the inhibition is 0%.

For the compound `CC1(C)CNC(=O)c2sc(N3CCOCC3)nc2C1`, the inhibition is 0%. Next, `Cn1c(=O)c2c(nc(SCC(=O)NCc3ccco3)n2C)n(C)c1=O`: 0%. Next, `NC(=O)CSc1nnc(-c2cnccn2)n1-c1ccccc1`: 0%.
